According to PubChem BioAssay (NCI):
About 79,000 compounds went through this panel and 15% of them were active in at least one assay; those are over-represented in the sample as a whole. Rule as the data show it: active = growth inhibition above about 70%; inactive = the rest.

Columns and labels:
[1] = NCI Yeast Anticancer Drug Screen. Data for the rad50 strain (AID 155);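 also: 0% = growth of vehicle-only cultures of the same strain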; settings: S. cerevisiae rad50 strain growth inhibition; at 50.0 µM; hits give high values
Summary of the method: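 Genetically altered yeast (DNA repair pathway); compound treatment; growth inhibition vs vehicle ctrl.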

[2] = NCI Yeast Anticancer Drug Screen. Data for the mec2-1 strain (AID 157); settings: S. cerevisiae mec2-1 strain, at 50.0 µM, hits give high values
Summary of the method: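 Cells of the genetically defined mec2-1 yeast strain are incubated with test compound. Inhibition of growth is calculated against vehicle-treated controls.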

[3] = NCI Yeast Anticancer Drug Screen. Data for the sgs1 mgt1 strain (AID 161);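 also: 0% = growth of cultures given vehicle only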; settings: S. cerevisiae sgs1 mgt1 strain, at 50.0 µM, hits give high values
Summary of the method: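 Inhibition of yeast growth, normalised to vehicle-treated controls, is reported for a strain bearing genetic alterations in DNA damage repair.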

[4] = NCI Yeast Anticancer Drug Screen. Data for the cln2 rad14 strain (AID 165);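 also: 0% = growth equal to vehicle treated cultures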; settings: S. cerevisiae cln2 rad14 strain, at 50.0 µM, hits give high values
Summary of the method: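 The screen exposed genetically defined yeast (cln2 rad14) to test compounds and scored growth inhibition relative to vehicle-treated controls.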

[5] = NCI Yeast Anticancer Drug Screen. Data for the bub3 strain (AID 167); settings: S. cerevisiae bub3 mutant strain, at 50.0 µM, hits give high values
Summary of the method: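 Yeast carrying a defined mutation is treated with each compound, and growth is compared with that of vehicle-exposed cells to give inhibition.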

[6] = NCI Yeast Anticancer Drug Screen. Data for the mlh1 rad18 strain (AID 175); settings: S. cerevisiae mlh1 rad18 strain growth inhibition; at 50.0 µM; hits give high values
Summary of the method: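 Compound-treated yeast growth, normalised to vehicle controls. Strain bears defined DNA repair mutations.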

Measured: growth inhibition

Nc1nc2c(C(=O)c3cccs3)nnn2c2cccc(Cl)c12
inactive: [1] -21.1% | [2] -21.1% | [3] -21.9% | [4] -12.2% | [5] -14.8% | [6] -2.25%

O=C1c2ccccc2C(=O)N1c1cccc2ccccc12
inactive: [1] 51.4% | [2] 8.2% | [3] 26.6% | [4] -19.4% | [5] 55.7% | [6] 62%

Cn1c(=O)c2[nH]c(CCCCCc3nc4c([nH]3)c(=O)n(C)c(=O)n4C)nc2n(C)c1=O
inactive: [1] -9% | [2] 7.15% | [3] -27.3% | [4] -18.5% | [5] -16.4% | [6] -16.1%

Nc1ccc([N+](=O)[O-])cc1C(=O)Oc1ccccn1
inactive: [1] 9.15% | [2] 5% | [3] 8.5% | [4] 10.8% | [5] -3.6% | [6] 19%

NC(=O)C(=O)C(c1ccccc1)c1ccccc1
inactive: [1] 0.3% | [2] 4.55% | [3] -1.1% | [4] -4.05% | [5] 7.95% | [6] -8.35%

CCCS(=O)(=O)N(CC)CC
inactive: [1] -0.4% | [2] -10.8% | [3] -1.9% | [4] -27.5% | [5] -5.65% | [6] -15.4%

CCOC(=O)NN(C(=O)OCC)C(C(=O)C1=CCCCC1)N(NC(=O)OCC)C(=O)OCC
inactive: [1] -9.95% | [2] -1.15% | [3] 4.5% | [4] 0.2% | [5] 0.3% | [6] -2.85%

NC(=O)c1ccc(NCC2=CC(=O)C=CC2=O)cc1
inactive: [1] -9.85% | [2] 3.25% | [3] -5.05% | [4] -2.6% | [5] -17.9% | [6] 16.8%

O=C(O)CSCCOCCSCC(=O)O
inactive: [1] -15.9% | [2] -54% | [3] -17.1% | [4] 12.1% | [5] -16.3% | [6] -15.6%

O=C(O)c1cccc2cnccc12
inactive: [1] -40.6% | [2] -17.6% | [3] -26.9% | [4] 1.3% | [5] -13.3% | [6] -8.7%

CN(C)C(=O)Nc1ccc(C#N)cc1
inactive: [1] 10.1% | [2] 2.3% | [3] -13.3% | [4] -25.1% | [5] -5.15% | [6] -8.2%

O=C(O)Cn1ccc(=O)c2c([N+](=O)[O-])cccc21
inactive: [1] 27.2% | [2] 16.1% | [3] 0.35% | [4] 5.3% | [5] 8.55% | [6] -51.6%

COc1cc2c(cc1OC)C1C(=O)c3c(O)cc4c(c3OC1CO2)C=CC(C)(C)O4 (stereo unspecified)
inactive: [1] 49.8% | [2] 10.3% | [3] 14.3% | [4] 15.3% | [5] 33.9% | [6] 36.7%

CSC1(C)CC2C(CC1N1CCCCC1)C2(C)C (stereo unspecified)
inactive: [1] -28.4% | [2] -16.4% | [3] -46.4% | [4] 5.8% | [5] -24% | [6] -35.9%

N#CC(NCCc1ccccc1)c1ccccc1 (stereo unspecified)
inactive: [1] 2.45% | [2] -3.1% | [3] -32.8% | [4] -20.1% | [5] -56.7% | [6] -3.95%

CCCOc1ccc(OCC(=O)c2ccccc2)cc1
inactive: [1] -23.9% | [2] -32.5% | [3] 25.8% | [4] 5.3% | [5] 61.5% | [6] 8%

NC(=O)CSCC(N)C(=O)O (stereo unspecified)
inactive: [1] -9.75% | [2] -26.4% | [3] -13.1% | [4] -21.9% | [5] -28.5% | [6] -20%

Nc1cc(N)n(C2=NCCN2)n1
inactive: [1] -1.5% | [2] -27.5% | [3] 8% | [4] 11.1% | [5] 0% | [6] -13.3%

O=C(NCCCOc1ccc(Cl)c(Cl)c1)NCCc1ccc(Cl)c(Cl)c1
inactive: [1] 6.65% | [2] 4.7% | [3] -3.95% | [4] -8.9% | [5] 0.95% | [6] 15.4%

COc1ccccc1N=Nc1c(C)nc(N)nc1-c1ccccc1
inactive: [1] 23.1% | [2] 10.4% | [3] 25.9% | [4] 7.9% | [5] 4.6% | [6] 23.6%

CCOC(=O)NC(=O)c1cn(CCN2CCN(c3ncnc4nc[nH]c34)CC2)c(=O)[nH]c1=O
inactive: [1] 18.9% | [2] 16.6% | [3] 14.4% | [4] 12.7% | [5] -4.3% | [6] 23.1%
